Measured values reported in PubChem BioAssay AID493185 (National Center for Advancing Translational Sciences (NCATS), 2011).
Calls of active or inactive are those of the source. Calls follow the shape of the dose curve; as a rule, active = well fitted activation curve with a large enough effect; inconclusive = small, poorly fitted or top-dose-only effect; inactive = no such curve, though single readings can be large or run the other way.

Test: Counterscreen for Identifying a Potential Treatment of Ataxia-Telangiectasia: Hit Validation; also: 0% is about no effect
Settings: cell-free AlphaLISA/AlphaScreen artifact counterscreen, PBS only, no cells; series mostly up to 76.9 µM; activation: at the top concentration
How it was run: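 Cell-free AlphaLISA counterscreen: compounds (up to 76.7 uM final) in PBS with detection mix of anti-pKAP1 and anti-KAP1 antibodies on donor/acceptor beads plus lysis buffer, incubated 6 hr at 25C before AlphaScreen read.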

| SMILES | activation |
| --- | --- |
| O=C(NCc1ccccc1)c1cccnc1Sc1ccccc1 | 3.76% (inactive) |
| Cc1ccc(NC(=O)CSc2nnc([C@H](C)NC(=O)OC(C)(C)C)o2)c(C)c1 | 44.6% (inactive) |
| Clc1cccc(Cl)c1CSc1nnc(-c2ccncc2)s1 | -5.74% (inactive) |
| CCCN1CN(c2ccccc2)C(=S)N(c2ccccc2)C1 | -2.26% (inactive) |
| CCC(C)N1C(=S)SC(C)(C)C1N(O)C(=O)NC1CCCCC1 (stereo unspecified) | -10.8% (inactive) |
| C[C@H](NC(=O)OC(C)(C)C)C(=O)NCC1CCC(C(=O)N[C@@H](Cc2ccccc2)C(=O)O)CC1 (stereo partly specified) | -14.8% (inactive) |
| COc1ccc(CCNC2=NCCS2)cc1OC | 2.46% (inactive) |
| C[C@@H]1Cc2c(O)c(O)cc(O)c2C(=O)O1 | -9.77% (inactive) |
| Cc1cc(C)n2nc(C(=O)OCCOc3ccc(F)cc3)nc2n1 | -13.1% (inactive) |
| CSc1nc(SCC(=O)O)c2c3c(sc2n1)COC(C)(C)C3 | -10.5% (inactive) |
| C=C(C)n1c(=O)n(Cc2ccccc2C)c2ccccc21 | -0.82% (inactive) |
| N#C/C(=C/c1ccc(F)cc1)C(N)=S | 3.28% (inactive) |
| COc1ccc(/C=N/Nc2nc(=O)[nH]nc2C)cc1OC | 3.28% (inactive) |
| COc1ccccc1Nc1nc(NCCCN(C)C)nc(N)c1[N+](=O)[O-] | -13.8% (inactive) |
| N#Cc1c(-c2ccccc2)cc(-c2ccccc2)[nH]c1=O | 4.51% (inactive) |
| CCOC(=O)c1ccc(-n2c(C)nc3ccc(Br)cc3c2=O)cc1 | -26.9% (inactive) |
| O=C(Nc1cnn(C23CC4CC(CC(C4)C2)C3)c1)c1cnn2cccnc12 | 9.77% (inactive) |
| c1ccc(CSc2nnc(-c3ccco3)n2Cc2ccco2)cc1 | -13.9% (inactive) |
| CC(=O)NNC(=O)CN1C(=O)/C(=C/c2ccccc2)SC1=S | -5.26% (inactive) |
| C=CCC(CC)C(=O)NC(=O)N1CCCc2ccccc21 (stereo unspecified) | -6.15% (inactive) |
| CCNC(=S)N(CCc1c(C)[nH]c2ccccc12)Cc1cccnc1 | -1.64% (inactive) |
